Compound activity (PubChem BioAssay)
The list is not random: actives were taken first. Their share in the collection is about 19%.
KB-3-1 cytotox = kills parental KB-3-1 adenocarcinoma cells; Potency, µM (titrated, usually from 46.1 µM), usual class: cytotoxic; KB-3-1 viability, CellTiter-Glo ATP luminescence, 72 h; 1.4% of 400,000 active; AID 1347075; also: nearly all actives have a fitted effect of over 60% in size
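KB-3-1 parental drug-naive adenocarcinoma cells in DMEM/10% FBS, incubated 72 h at 37 C with pin-transferred compounds across a concentration series. Viability by CellTiter-Glo luminescence; concentration-response curves fitted after normalization.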
DT40 TDP1 no CPT = qHTS for Inhibitors of human tyrosyl-DNA phosphodiesterase 1 (TDP1): qHTS in cells in absence of CPT; DT40 Tdp1-/- hTDP1 cells, no CPT, ATP luminescence, 48 h; Potency, µM (titrated, usually from 46.2 µM), inactives show top-dose activity change, negative = growth inhibition, most hits filed as inhibitors; 15% of 420,000 active; AID 686978, 2013; also: nearly all actives have a fitted effect of over 55% in size
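Chicken DT40 Tdp1-/- cells stably complemented with human TDP1 were seeded at 400 cells/well with DMSO in place of 20 nM camptothecin. After compound pinning, cells grew at least 48 hr at 37 °C; viability read by CellTiter-Glo luminescence.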
DT40 TDP1 CPT = DT40-hTDP1 cell growth loss with CPT. Potency, µM (highest dose often 46.2 µM), without a hit: top-dose activity change, negative = growth inhibition, usual class: inhibitors. 12% of 420,000 active. chicken DT40 Tdp1-/-;hTDP1 cells + 20 nM CPT, ATP luminescence, 48 h; also: nearly all actives have a fitted effect of over 55% in size
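Chicken DT40 Tdp1-/- cells complemented with human TDP1, 400 cells/well, exposed to compounds plus 20 nM camptothecin for at least 48 h at 37 C; viability read as ATP content by CellTiter-Glo luminescence.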
KB-V1 MDR tox = KB-V1 MDR subline cytotoxicity; KB-V1 MDR cells viability, CellTiter-Glo, 72 h; Potency, µM (series often up to 46.1 µM), actives largely listed as cytotoxic; 3.4% of 400,000 active; also: nearly all actives have a fitted effect of over 60% in size
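KB-V1 MDR subline cells in DMEM (phenol-red free, 10% FBS) exposed to compounds in qHTS concentration series for 72 h at 37 degrees C. Viability read by CellTiter-Glo luminescence; concentration-effect curves fitted after normalization and correction.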
HT1080 IDH1KD tx = HT-1080 IDH1 knockdown cell toxicity (counter line) | HT-1080 IDH1 knockdown viability, ATP luminescence, 48 h | Potency, µM (highest dose often 46.1 µM), for the others: top-dose activity, negative = toxicity, usual class: cytotoxic | 2% of 360,000 active;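 also: 0% = DMSO wells and -100% = cell-free medium wells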
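HT-1080-IDH1KD cells (IDH1 knocked down), 750/well in RPMI with 5% FBS, treated with compound 48 h at 37 degrees C. Viability by CellTiter-Glo luminescence, normalised to DMSO and no-cell wells; concentration-response curves classed.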
HT1080-NT tox = kills 2HG-producing HT-1080-NT fibrosarcoma cells; HT-1080-NT fibrosarcoma viability, CellTiter-Glo ATP luminescence, 48 h; Potency, µM (titrated, usually from 46.1 µM), without a hit: at the highest dose activity, negative = less viability, actives largely listed as cytotoxic; 1.6% of 360,000 active; AID 686970;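 also: NT is the 2HG producing partner of a matched IDH1 knockdown line; 0% = DMSO-treated cells and -100% = media-only wells without cells; nearly all actives have a fitted effect of over 55% in size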
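Compounds were tested in concentration-response format on HT-1080-NT cells for 48 hours at 37 degrees C. Cell viability came from CellTiter-Glo luminescence; curves were classified by r2, response magnitude and activity.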
* hit, by the source's call; i = inactive; ? = inconclusive; · = no result given; ! = not confirmed by another sample; [ ] = another dose, or the depositor's remark. Calls follow the shape of the dose curve; as a rule, active = well fitted curve in the direction sought with a large enough effect; inconclusive = small, poorly fitted or top-dose-only effect, or another doubt; inactive = no such curve, though single readings can be large; an effect the other way counts as inactive or inconclusive. Unless noted, % is scaled to controls: 0 for no effect and ±100 for the full control effect; potency is read from the fitted curve at half-maximal effect.

SMILES	KB-3-1 cytotox	DT40 TDP1 no CPT	DT40 TDP1 CPT	KB-V1 MDR tox	HT1080 IDH1KD tx	HT1080-NT tox
CC(=O)N1CCN(C(=S)c2cccc([N+](=O)[O-])c2)CC1	i	-9%	-11%	i	6%	4%
Cc1cccc(C)c1OCc1cc(C(=O)NCc2cn(C)nc2C)no1	·	?	18µM*	·	3%	4%
CCOc1c(Br)cc(/C=C2\N=C(C)OC2=O)cc1Br	i	?	21µM*	i	16%	9%
CCn1nnc2cc(C(=O)Nc3cccc(Cl)c3C)ccc21	i	16µM*	?	?	·	·
CC(C)c1ccc(CNC(=O)c2ccc(N3CCCC3)c(NC(=O)NCc3ccc(F)cc3)c2)cc1	i	?	?	i	·	·
CCOc1cc(C(=O)N(C)CC(=O)Nc2cccc3ccccc23)ccc1OC	i	9%	-3%	i	1%	2%
CCOC(=O)C1=C(CC)Nc2ccccc2N=C1NC(=O)Nc1ccc(Cl)c(Cl)c1	?	2.6µM*	2.9µM*	i	?	?
CCC(C)Sc1cccc(-c2nc3ccc(C)cn3c2NCc2ccccc2)c1 (configuration not stated)	?	21µM*	16µM*	18µM*!	?	?
Cc1ccc(Cn2c(=O)n(CCc3ccccc3)c(=O)c3c(C)c(C)sc32)cc1	i	?	-13%	i	·	·
CCOc1ccc(-c2cc(C(=O)NCc3ccccc3)c3c(-c4ccc(CC)cc4)[nH]nc3n2)cc1	i	?	21µM*	i	·	·
O=C(NCCc1ccccc1)c1c2c(nc3ccccc13)C(=O)N(C1CCCCC1)C2	i	18µM*	12µM*	i	·	·
O=C(COC(=O)c1cccc(F)c1)Nc1cccc(S(=O)(=O)N2CCCCC2)c1	i	?	-17%	i	4%	-1%
CCc1c(C)sc2nc3c(C(=O)N4CCOCC4)cc(C(=O)c4ccccc4O)cn3c(=O)c12	i	15µM*	23µM*	i	-9%	-21%
Cc1cc(C)cc(C(=O)Nc2ccc(-c3nc4ncccc4o3)cc2)c1	i	?	21µM*	i	·	·
CNCCNS(=O)(=O)c1cccc2cnccc12	·	?	18µM*	·	·	·
COc1cc(OC)c(Nc2nc3ccc(C)cc3n3nnnc23)cc1Cl	·	-4%	-6%	·	·	·
COc1ccc(C(=O)N(CC(=O)Nc2sc(C)c(C)c2C(N)=O)C2CCCC2)cc1	i	?	?	?	-3%	-1%
CSc1ccc(CNC(=O)Cc2ccc(NC(=O)C3=C(C)OCCS3)cc2)cc1	5.8µM*	2.9µM*	2.9µM*	?	16µM*	?
COc1ccc(NC(=O)CCNS(=O)(=O)c2cccc3nsnc23)cc1Cl	i	-30%	0%	i	·	·
C=CCC[C@@H](Cc1ccc(F)cc1)C(=O)OC[C@@H]1CCCN1C(=O)[C@H](CC=C)CC(=O)N[C@H](CO)Cc1ccccc1	?	18µM*	?	?	-14%	-13%
COC(=O)c1[nH]c2c(c1C)C(=O)CC(c1cccs1)C2 (configuration not stated)	?	0.82µM*	0.73µM*	2.1µM*	1µM*	1µM*
CCOCCCn1c(=S)[nH]c2cc(C(=O)N3CCN(c4ccccc4)CC3)ccc2c1=O	?	-12%	?	i	6%	1%
CCc1ccccc1NC(=O)C1CCN(C2=NS(=O)(=O)C(c3ccc(C)c(C)c3)=C2C)CC1	i	?	?	i	·	·
CC(C)Cc1nnc(NC(=O)C2CC(=O)N(c3ccc4c(c3)OCCO4)C2)s1 (configuration not stated)	·	-4%	1%	·	-3%	0%
COc1ccc2nc(NC(=O)c3cc(=O)c4cc(C)cc(C)c4o3)sc2c1	i	-11%	5%	i	·	·
SMILES	KB-3-1 cytotox	DT40 TDP1 no CPT	DT40 TDP1 CPT	KB-V1 MDR tox	HT1080 IDH1KD tx	HT1080-NT tox
O=C(N/N=C/c1cn(-c2cccs2)nc1-c1ccccc1)c1ccccc1O	i	8.2µM*	13µM*	?	21µM*	?
Cc1cc(C(=O)CSc2ccc3c(c2)OCCO3)c(C)n1C1CC1	i	-21%	2%	i	4%	-2%
CC1CC[C@@]2(OC1)OC1CC3C4CC=C5CC(O)CC[C@@]5(C)C4CC[C@]3(C)C1C2C (some centres not stated)	·	5%	-5%	·	·	·
NC(=S)NN=C1CCSCC1	i	-20%	0%	i	0%	-9%
COc1ccc(OC)c(COC(=O)c2cc([N+](=O)[O-])ccc2N2CCOCC2)c1	5.2µM*	4.1µM*	7.3µM*	?	?	?
COc1ccc(Cn2nnnc2C(C(C)C)N2CCN(c3ccccc3OC)CC2)cc1 (configuration not stated)	18µM*	23µM*	29µM*	?	-1%[9.24 µM]	-18%
CCN(CC)S(=O)(=O)c1ccc(C(=O)NC(=S)N(CCC#N)Cc2cccnc2)cc1	i	3%	-4%	?	-1%	3%
COc1ccc(F)cc1S(=O)(=O)Nc1ccc2c(c1)CCCN2C(=O)c1cccs1	i	18µM*	?	i	·	·
Cc1ccc(C(=O)NC(O)C(Cl)Cl)cc1 (configuration not stated)	i	?	?	i	20%	0%
CC1(Oc2cccc(F)c2)CCN(Cc2ccc(-c3ccccn3)cc2)C1 (configuration not stated)	i	18µM*	?	i	-1%	-5%
